Reference: PubChem BioAssay AID1159580 (chemical genetic matrix, 2015)
Among all 5,500 compounds or so, about 2,000 (36%) were called active. Inconclusive results (about 18%) are left out. Rule as the data show it: active = normalized growth mostly below about 0.91 (no sharp cut-off); inconclusive = no clear call, values can overlap the other calls; inactive = mostly above about 0.92. The list shows a part of the results.

Assay: chemical genetic growth profiling, strain panel (AID 1159580);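 also: tested at 20 µM; growth read once vehicle control cultures reached saturation at 30 °C; 1 = growth at the plate median or of vehicle wells; lower values mean less growth of the strain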
Settings: S. cerevisiae deletion strains, growth OD

Measured: normalized growth

C=C1C2CC[C@@]3(C)[C@H](c4ccoc4)OC(=O)C[C@]13O[C@H]1CC(=O)C(C)(C)C(CC(=O)OC)[C@@]21C (some centres not stated)
inactive: locus YAL021C, strain ccr4, active compounds read low 1.01 | locus YAL026C, strain drs2, active compounds read low 0.981 | locus YAL030W, strain snc1, active compounds read low 0.983 | locus YBL061C, strain skt5, active compounds read low 0.981 | locus YBR009C, strain hhf1, active compounds read low 0.995 | locus YBR021W, strain FUR4, active compounds read low 1 | locus YBR023C, strain chs3, active compounds read low 0.977 | locus YBR171W, strain sec66, active compounds read low 0.953 | locus YBR229C, strain ROT2, active compounds read low 0.989 | locus YBR231C, strain swc5, active compounds read low 0.983 | locus YBR279W, strain paf1, active compounds read low 0.979 | locus YCL011C, strain gbp2, active compounds read low 0.962 | locus YCL016C, strain dcc1, active compounds read low 1.01 | locus YCL029C, strain bik1, active compounds read low 0.992 | locus YCL061C, strain MRC1, active compounds read low 0.987 | locus YCL069W, strain vba3, active compounds read low 0.964 | locus YCR088W, strain abp1, active compounds read low 0.964 | locus YDL005C, strain med2, active compounds read low 0.969 | locus YDL035C, strain GPR1, active compounds read low 0.984 | locus YDL040C, strain nat1, active compounds read low 0.966 | locus YDL074C, strain BRE1, active compounds read low 1.01 | locus YDL101C, strain DUN1, active compounds read low 1 | locus YDL185W, strain tfp1, active compounds read low 1.01 | locus YDL192W, strain arf1, active compounds read low 0.988 | locus YDR001C, strain nth1, active compounds read low 0.976 | locus YDR069C, strain doa4, active compounds read low 0.975 | locus YDR101C, strain arx1, active compounds read low 0.986 | locus YDR137W, strain rgp1, active compounds read low 0.922 | locus YDR159W, strain sac3, active compounds read low 0.948 | locus YDR162C, strain NBP2, active compounds read low 0.962 | locus YDR195W, strain ref2 0.978 | locus YDR297W, strain sur2, active compounds read low 0.983 | locus YDR318W, strain mcm21, active compounds read low 0.998 | locus YDR334W, strain swr1, active compounds read low 0.966 | locus YDR335W, strain msn5, active compounds read low 0.972 | locus YDR388W, active compounds read low 1.02 | locus YDR392W, strain spt3, active compounds read low 0.958 | locus YDR502C, strain sam2, active compounds read low 1.01 | locus YEL003W, strain gim4, active compounds read low 0.979 | locus YEL037C, strain rad23, active compounds read low 0.97 | locus YEL061C, strain CIN8 (second series), active compounds read low 0.966 | locus YER015W, strain faa2, active compounds read low 0.987 | locus YER016W, strain bim1, active compounds read low 0.975 | locus YER110C, active compounds read low 1.01 | locus YER111C, strain swi4, active compounds read low 0.978 | locus YER155C, strain BEM2 (second series), active compounds read low 0.991 | locus YER155C, strain BEM2, active compounds read low 1.01 | locus YER167W, strain BCK2, active compounds read low 0.984 | locus YFR010W, strain ubp6, active compounds read low 0.963 | locus YGL078C, strain dbp3, active compounds read low 1.02 | locus YGL086W, strain mad1, active compounds read low 1 | locus YGL167C, strain pmr1, active compounds read low 0.97 | locus YGL173C, strain kem1, active compounds read low 0.969 | locus YGL227W, strain vid30, active compounds read low 0.973 | locus YGL240W, strain doc1, active compounds read low 0.974 | locus YGL248W, strain PDE1, active compounds read low 0.998 | locus YGL253W, strain hxk2, active compounds read low 0.952 | locus YGR135W, strain pre9, active compounds read low 1.03 | locus YGR252W, strain gcn5, active compounds read low 1.01 | locus YHR013C, strain ard1, active compounds read low 0.974 | locus YHR027C, strain rpn1, active compounds read low 0.985 | locus YHR030C, strain SLT2, active compounds read low 0.996 | locus YHR079C, strain IRE1 (second series), active compounds read low 0.998 | locus YHR094C, strain hxt1, active compounds read low 1.01 | locus YHR129C, strain ARP1, active compounds read low 1.01 | locus YHR142W, strain chs7, active compounds read low 0.969 | locus YHR200W, strain rpn10, active compounds read low 1.01 | locus YIL066C, strain RNR3, active compounds read low 0.989 | locus YIL073C, strain SPO22, active compounds read low 1.04 | locus YIL125W, strain kgd1, active compounds read low 1 | locus YIR030C, strain dcg1, active compounds read low 1 | locus YJL092W, strain hpr5, active compounds read low 0.967 | locus YJL095W, strain BCK1 (second series), active compounds read low 0.991 | locus YJL095W, strain BCK1, active compounds read low 1.03 | locus YJL115W, strain asf1, active compounds read low 0.973 | locus YJL129C, strain trk1, active compounds read low 0.961 | locus YJL134W, strain LCB3, active compounds read low 1.01 | locus YJL154C, strain vps35, active compounds read low 0.973 | locus YJL164C, strain tpk1, active compounds read low 1 | locus YJL166W, strain qcr8, active compounds read low 0.977 | locus YJL168C, strain set2, active compounds read low 0.998 | locus YJL187C, strain SWE1 (second series), active compounds read low 1.01 | locus YJL187C, strain SWE1, active compounds read low 0.974 | locus YKL009W, strain mrt4, active compounds read low 0.968 | locus YKL068W, active compounds read low 1 | locus YKL085W, strain MDH1 (second series), active compounds read low 0.989 | locus YKL085W, strain MDH1, active compounds read low 0.989 | locus YKL160W, strain elf1, active compounds read low 1.01 | locus YKR001C, strain vps1, active compounds read low 1 | locus YKR026C, strain gcn3, active compounds read low 0.979 | locus YKR091W, strain srl3, active compounds read low 0.986 | locus YLL001W, strain dnm1, active compounds read low 1.01 | locus YLL026W, active compounds read low 0.981 | locus YLL041C, strain sdh2, active compounds read low 0.974 | locus YLR027C, strain aat2, active compounds read low 0.996 | locus YLR039C, strain RIC1, active compounds read low 0.794 | locus YLR058C, strain SHM2, active compounds read low 1 | locus YLR102C, strain apc9, active compounds read low 1 | locus YLR221C, strain rsa3, active compounds read low 0.957 | locus YLR258W, strain gsy2, active compounds read low 0.975 | locus YLR262C, strain YPT6 (second series), active compounds read low 0.923 | locus YLR262C, strain YPT6, active compounds read low 0.701 | locus YLR268W, strain sec22, active compounds read low 0.984 | locus YLR320W, strain mms22, active compounds read low 0.964 | locus YLR342W, strain FKS1 (second series), active compounds read low 1 | locus YLR342W, strain FKS1, active compounds read low 0.993 | locus YLR357W, strain rsc2, active compounds read low 0.991 | locus YLR370C, strain arc18, active compounds read low 0.955 | locus YLR371W, strain rom2, active compounds read low 1.01 | locus YLR384C, strain iki3, active compounds read low 0.964 | locus YLR418C, strain cdc73, active compounds read low 1.01 | locus YML016C, strain PPZ1, active compounds read low 0.995 | locus YML032C, strain rad52, active compounds read low 1.02 | locus YML120C, strain ndi1, active compounds read low 0.973 | locus YML124C, strain tub3, active compounds read low 1.01 | locus YMR058W, strain fet3, active compounds read low 0.983 | locus YMR078C, strain ctf18, active compounds read low 1.01 | locus YMR125W, strain sto1, active compounds read low 0.98 | locus YMR129W, active compounds read low 0.985 | locus YMR205C, strain PFK2, active compounds read low 1.03 | locus YMR223W, strain ubp8, active compounds read low 1 | locus YMR231W, strain pep5, active compounds read low 0.943 | locus YMR307W, strain GAS1, active compounds read low 0.998 | locus YNL067W, strain RPL9B, active compounds read low 1.02 | locus YNL071W, strain lat1, active compounds read low 0.982 | locus YNL128W, strain TEP1, active compounds read low 0.996 | locus YNL209W, strain ssb2, active compounds read low 0.978 | locus YNL233W, strain BNI4, active compounds read low 0.969 | locus YNL248C, strain rpa49, active compounds read low 0.986 | locus YNL250W, strain rad50, active compounds read low 1.02 | locus YNL271C, strain bni1, active compounds read low 1 | locus YNL298W, strain CLA4, active compounds read low 1.01 | locus YNL307C, strain MCK1, active compounds read low 1.01 | locus YNL322C, strain KRE1 (second series), active compounds read low 0.967 | locus YNR049C, strain mso1, active compounds read low 0.982 | locus YNR052C, strain pop2, active compounds read low 1.01 | locus YOL012C, strain htz1 0.839 | locus YOL147C, strain pex11, active compounds read low 1.01 | locus YOR001W, strain rrp6, active compounds read low 0.944 | locus YOR061W, strain CKA2, active compounds read low 0.993 | locus YOR069W, strain VPS5, active compounds read low 1 | locus YOR070C, strain gyp1, active compounds read low 1.01 | locus YOR080W, strain dia2, active compounds read low 0.957 | locus YOR083W, strain WHI5, active compounds read low 1.01 | locus YOR106W, strain vam3, active compounds read low 0.982 | locus YOR136W, strain idh2, active compounds read low 1 | locus YOR144C, strain elg1, active compounds read low 1.01 | locus YOR184W, strain ser1, active compounds read low 0.985 | locus YOR265W, strain rbl2, active compounds read low 1 | locus YOR270C, strain vph1, active compounds read low 0.957 | locus YOR290C, strain snf2, active compounds read low 0.97 | locus YOR316C, strain cot1, active compounds read low 1 | locus YPL051W, strain arl3, active compounds read low 0.995 | locus YPL078C, strain atp4, active compounds read low 1.01 | locus YPL106C, strain sse1, active compounds read low 0.978 | locus YPL240C, strain hsp82, active compounds read low 0.965 | locus YPL241C, strain CIN2, active compounds read low 0.998 | locus YPR119W, strain clb2, active compounds read low 1.01 | locus YPR141C, strain kar3, active compounds read low 0.997 | locus YPR163C, strain tif3, active compounds read low 1.01 | locus YPR167C, strain met16, active compounds read low 1 | strain wtn01, active compounds read low 0.987
